Bioassay records from PubChem BioAssay.
Shown are actives, neighbours in structure and some others; about 12% of the full set was active somewhere.
NS1 inh: influenza NS1 inhibition; Potency, µM (doses to about 46.1 µM), for inactives: at the top dose activity, positive = more growth; 270,000 compounds, 0.4% hits; AID 2326; calls by dose curve; also: actives are rising curves; nearly all actives have a fitted effect of over 50% in size
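S. cerevisiae expressing influenza A NS1, grown in glucose, washed, then diluted 1:100 into pH 6.0 -URA galactose medium with 23 nl compound. Growth recovery read as OD600; NS1-free strain serves as control.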
Pf growth 48h: P. falciparum growth inhibition at 48 hours (one generation); P. falciparum luciferase growth in erythrocytes, 48 h; Potency, µM (top dose mostly 28.7 µM), without a hit: at the top dose activity change, negative = inhibition, most hits filed as inhibitors; 310,000 compounds, 5.9% hits; AID 504832; also: % is scaled to controls: 0 for no effect and ±100 for the full control effect
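First compound was added to culture medium, then infected red cells at 0.1% parasitemia and 2% hematocrit (final). After incubation at 37 C under 5% CO2, luciferase detection reagent was dispensed and light output recorded.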
SARS PLpro yeast: blocks SARS-CoV papain-like protease in a yeast assay. S. cerevisiae expressing SARS-CoV PLpro, growth rescue. Potency, µM (top dose mostly 32.9 µM), inactives show top-dose activity, positive = growth rescue, most hits filed as activators. 330,000 compounds, 0.19% hits. AID 485353; calls by dose curve; also: 0% is about no effect; nearly all actives have a fitted effect of over 55% in size
Pf growth 96h: P. falciparum growth inhibition at 96 hours; P. falciparum luciferase reporter growth, 96 h; Potency, µM (doses to about 28.7 µM), for the others: at the highest dose activity change, negative = inhibition, hits mostly inhibitors; 320,000 compounds, 6.9% hits; AID 504834; also: % is scaled to controls: 0 for no effect and ±100 for the full control effect
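Readout is luminescence from an integrated firefly luciferase in P. falciparum. Red cells, 2% hematocrit and 0.05% parasitemia final, were cultured with compound through two parasite generations (96 hours) at 37 C, 5% CO2.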
AMA1-RON2 inh: disrupts binding of P. falciparum AMA1 to RON2; 360,000 compounds, 0.2% hits; AID 720542; Potency, µM (doses to about 58.2 µM), for inactives: at the highest dose activity change, negative = inhibition, hits mostly inhibitors; AlphaScreen AMA1-biotinylated RON2 peptide binding;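 also: 0% = vehicle wells and -100% = peptide control; nearly all actives have a fitted effect of over 45% in size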
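AMA1 (3D7) with his tag at 25 nM final met compounds first, then biotinylated RON2 peptide at 25 nM; detection used donor plus acceptor beads, 10 µg/mL apiece, read by AlphaScreen after 30 min at room temperature.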
HCV inh: blocks hepatitis C virus; Potency, µM (doses to about 41.8 µM), for inactives: top-dose activity change, negative = inhibition, hits mostly inhibitors; AID 651820; Huh7.5.1 HCVcc-Cre infection, luciferase reporter, 44 h; 340,000 compounds, 3.4% hits; also: % is scaled to controls: 0 for no effect and ±100 for the full control effect
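Infectious HCV cell culture screen: compound-treated cells (1,000/well, pre-plated 4 h) are infected with HCVcc-Cre at roughly 0.5 moi and grown 44 h. Infection is quantified by luciferase signal after 15 min substrate incubation at room temperature.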
The depositor's hits bear a star; ? = inconclusive; / = no result given; ! = not confirmed by another sample; [ ] = dose if it differs, or a comment. Unless noted, calls follow the shape of the dose curve; as a rule, active = well fitted curve in the direction sought with a large enough effect; inconclusive = small, poorly fitted or top-dose-only effect, or another doubt; inactive = no such curve, though single readings can be large; an effect the other way counts as inactive or inconclusive. Potency is read from the fitted curve at half-maximal effect.

SMILES	NS1 inh	Pf growth 48h	SARS PLpro yeast	Pf growth 96h	AMA1-RON2 inh	HCV inh
CCCCNC(=O)Nc1nnc(C(C)(C)C)s1	2%	?	1%	0%	3%	-9%
CCC(=O)NC(c1cccc([N+](=O)[O-])c1)c1c(OC(C)=O)ccc2ccccc12 (stereo not drawn)	-9%	13µM*	-22%	23%	-5%	-14%
CN(C)c1ccc(CNc2nc(-c3ccccc3)nn2S(C)(=O)=O)cc1	8%	32%	-1%	-2%	?	-14%
c1cncc(CSc2nnc(-c3cccnc3)n2Cc2ccco2)c1	5%	17%	-5%	32%	/	/
Cc1cccc(OS(=O)(=O)NC(=O)OCC2CCCN3CCCCC23)c1 (stereo not drawn)	/	-5%	-2%	24%	30%	9%
c1cnc2nc3c4ccccc4c4ccccc4c3nc2c1	/	/	/	/	-14%	2.8µM*
COc1cccc(NC(=O)c2cc(-c3cccnc3)nc3c(Cl)cccc23)c1	3%	2.1µM*	-4%	1.9µM*	2%	-24%
COc1cccc(CC2(CO)CCCN(S(=O)(=O)N(C)C)C2)c1 (stereo not drawn)	-2%	-7%	0%	6.6µM*	6%	-9%
Cc1nc(Br)c(Br)c(C)c1Br	?	5%	-1%	45%	0%	-14%
CC(C)Sc1ncnc2c1oc1ccccc12	-15%	-3%	-8%	19%	2%	-9%
Cc1ccc(N(CC(=O)NC(C)C)C(=O)CCC(=O)Nc2nccs2)c(C)c1	3%	-4%	0%	22%	-1%	-19%
O=S(=O)(c1ccccc1)N1N=C(c2cccs2)CC1c1ccc(F)cc1 (stereo not drawn)	-3%	?	-8%	9.3µM*	-15%	?
CCN(Cc1ccncc1)C(=O)c1cc(COc2ccc(F)cc2Cl)on1	-2%	?	-2%	?	14%	-19%
NC(=S)NN=Cc1nccc2c(N)cccc12	/	/	/	/	-60%	/
COCCC(=O)N1CCCC(C(=O)c2ccc(C(F)(F)F)cc2)C1 (stereo not drawn)	10%	-1%	-1%	13µM*	9%	8%
Cc1ccc(Cl)c2sc(N3CCN(C(=O)c4ccco4)CC3)nc12	/	?	-17%	?	-14%	?
COCCCN(C(=O)CCSc1ccc(F)cc1)c1c(N)n(Cc2ccccc2)c(=O)[nH]c1=O	/	12µM*	5%	?	2%	-16%
OCC[C@@H]1C[C@H](O)[C@@H](O)[C@]2(OCCc3cc(C(F)(F)F)ccc32)O1	/	/	/	/	8%	/
CCc1ccc(CN2C(=O)c3ccccc3C2C(=O)NC(C)CC)cc1 (stereo not drawn)	9%	-1%[0.00184 µM]	3%	-7%	0%	4%
CC(C)CC(NC(=O)C1CCC(C)CC1)C(=O)NCc1ccco1 (stereo not drawn)	/	-5%	-1%	-7%	0%	5%
Cc1c(Br)ccc(NC(=O)CCN2C(=O)C3C4CCC(C4)C3C2=O)c1C (stereo not drawn)	-1%	65%	10%	83%	-1%	-1%
O=C(COc1ccc(Cl)cc1)NNC(=O)c1ccccn1	-8%	5.2µM*	1%	?	84%	1%
CCN(C(=O)COC(=O)c1cncc(Br)c1)C1CCS(=O)(=O)C1 (stereo not drawn)	/	12%	-4%	-17%	4%	-4%
COc1c(C=O)cc2c3c1CCCN3CCC2	-15%	-3%	-2%	?	-3%	-2%
O=C(NC1CCCCC1)C(c1cccnc1)N(C(=O)CCl)c1ccccc1Cl (stereo not drawn)	14%	?	-4%	38%	-21%	3.2µM*
SMILES	NS1 inh	Pf growth 48h	SARS PLpro yeast	Pf growth 96h	AMA1-RON2 inh	HCV inh
N=c1c(C(=O)NCC2CCCO2)cc2c(=O)n3ccccc3nc2n1Cc1ccccc1 (stereo not drawn)	11%	?	?	?	11%	7.1µM*
COc1ccc(OC)c(NC(=O)CSc2ccc3nnc(-c4cccnc4)n3n2)c1	/	?	-1%	12µM*	?	24%
Cc1cccc(NC(=O)COC(=O)Cc2cccs2)c1C	/	1%	-3%	15%	12%	7%
CN1CCN(C(=O)C(C(=O)c2ccc(F)cc2)n2ccccc2=O)CC1 (stereo not drawn)	-2%	11%	-2%	2.3µM*	19%	28%
CCO[C@@H]1OC(C(=O)NC2CC2)=C[C@H](c2ccc(C(F)(F)F)cc2)[C@H]1CCCO	3%	-23%	-1%	-26%	12%	12%
CCOC(=O)c1cc2c(C)n(-c3ccc(OCC)cc3)c(C)c2ccc1=O	-14%	?	-13%	4.1µM*	-5%	?
CCc1nn2cc(C(=O)c3cc(Cl)ccc3O)cnc2c1-c1ccc(F)cc1	-3%	6.6µM*	-92%	?	-22%	?
CCCn1c(Nc2cccc(OC)c2)nc2ccccc21	-9%	-9%	-2%	7%	0%	-5%
CCCCCN(C(=O)CCC(=O)OCC(=O)N1CCCC(C)C1)c1c(N)n(CCCC)c(=O)[nH]c1=O (stereo not drawn)	4%	-4%	-1%	30%	?	-28%
COc1cc(OC)cc(-c2c(-c3cccs3)c3cc(-c4ccn[nH]4)ccc3n2C)c1	/	4.7µM*	1%	?	-13%	?
Cn1c(=O)n(Cc2ccc(Cl)cc2)c(=O)c2c1nc1n2CCN1Cc1ccco1	-29%	?	7%	13µM*	4%	16µM*
O=C(NCCOc1nc(N2CCCCC2)nc(N2CCOCC2)n1)Nc1ccccc1	-80%	-19%	?	/	16%	8.9µM*
CC(=O)c1cccn1S(=O)(=O)c1ccccc1	3%	/	-2%	13%	-3%	5%
c1ccc2c(c1)Sc1ccccc1-n1cnnc1-2	-1%	?	2%	9.3µM*	11%	7%
CCOC(=O)N1CCN(Cc2ccc(O)c3ncccc23)CC1	2%	?	8%	-19%	-82%	4.5µM*
CC(C)(C)NCc1cc(Cl)ccc1OCc1cccs1	-9%	?	23%	9.3µM*	14%	?
